These results are taken from PubChem BioAssay (NCATS).

Several values for one entry are separate records, joined by “and”; a condition that tells them apart may be missing. Equal values may be shown once. Results filed as inconclusive are left out. A structure can be active in one record and inactive in another. A number with no mark means an inactive call. Activity calls are given as the source filed them. The call rests on the fitted dose curve; in most records, active means well fitted inhibition curve with a large enough effect; inconclusive means small, poorly fitted or top-dose-only effect; inactive means flat fitted curve, though single readings scatter.

For one experiment, the system named is P93_24. Description: qHTS profiling for inhibitors of Plasmodium falciparum proliferation (AID 504749). Further: potency means the concentration at half of the fitted maximal effect. The note with it: P. falciparum in erythrocytes, SYBR Green DNA, 72 h; series mostly up to 28.7 µM. In a few lines:
(§1)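 Fluorescence of SYBR Green-bound parasite DNA, read at 485/535 nm, served as the growth measure. Infected erythrocytes were cultured with compound 72 h; artemisinin (0.29 uM) and DMSO wells defined the normalization range.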
(In general: qHTS replaces the single test concentration by a dilution series.)

The subject of a further experiment is P94_40. The description is as above. Particulars: P. falciparum in erythrocytes, SYBR Green DNA, 72 h; series mostly up to 28.7 µM. A digest of the protocol:
as §1

A further experiment concerns PAD. Described as above. Particulars: P. falciparum in erythrocytes, SYBR Green DNA, 72 h; series mostly up to 28.7 µM. In a few lines:
as §1

A further experiment deals with PC15. Described as above. The note with it: P. falciparum in erythrocytes, SYBR Green DNA, 72 h; series mostly up to 28.7 µM. A digest of the protocol:
as §1

The subject of the next experiment is PC26. Described as above. Particulars: P. falciparum in erythrocytes, SYBR Green DNA, 72 h; series mostly up to 28.7 µM. In a few lines: as §1
The subject of the next experiment is PC49. The description is as above. The note with it: P. falciparum in erythrocytes, SYBR Green DNA, 72 h; series mostly up to 28.7 µM. In a few lines: as §1
Another experiment relates to SC27B. The experiment is described as above. The note with it: P. falciparum in erythrocytes, SYBR Green DNA, 72 h; series mostly up to 28.7 µM. A digest of the protocol:
as §1

A further experiment deals with TAB109. Described as above. The note with it: P. falciparum in erythrocytes, SYBR Green DNA, 72 h; series mostly up to 28.7 µM. A digest of the protocol: as §1
The subject of another experiment is TAB113. Described as above. Particulars: P. falciparum in erythrocytes, SYBR Green DNA, 72 h; series mostly up to 28.7 µM. A digest of the protocol:
as §1

The subject of another experiment is TAB165. Described as above. Particulars: P. falciparum in erythrocytes, SYBR Green DNA, 72 h; series mostly up to 28.7 µM. A digest of the protocol: as §1
Another experiment has as its system W2. The experiment is described as above. The note with it: P. falciparum in erythrocytes, SYBR Green DNA, 72 h; series mostly up to 28.7 µM. A digest of the protocol: as §1
For the next experiment, the system named is CRL-7250. Nature of the experiment: Cytotoxic Profiling of Annotated Libraries Using Quantitative High-Throughput Screening (AID 1296008). Further: potency means the concentration at half of the fitted maximal effect. On max response: on the % scale 0 is the no-effect control and ±100 the full control effect. Particulars: Five cell lines viability, CellTiter-Glo ATP luminescence, 48-72 h; max response: stronger effect = lower value. In a few lines: (§2)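 Compounds were pin-transferred onto cells and incubated 48 or 72 hr at 37 degree Celsius, 95% humidity. CellTiter-Glo was added, plates sat 10 min at room temperature, then ATP-coupled luminescence was imaged as the viability read-out.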

The subject of the next experiment is HEK293. Described as above. Particulars: Five cell lines viability, CellTiter-Glo ATP luminescence, 48-72 h; max response: stronger effect = lower value. A digest of the protocol: as §2
On the technique in general: ATP-based viability assays read luminescence as a measure of living cells.

In experiment [1] the test system is HaCat. Described as above. The note with it: Five cell lines viability, CellTiter-Glo ATP luminescence, 48-72 h; max response: stronger effect = lower value. In a few lines:
as §2

The subject of another experiment is KB-3-1. The description is as above. Particulars: Five cell lines viability, CellTiter-Glo ATP luminescence, 48-72 h; max response: stronger effect = lower value. A digest of the protocol:
as §2

A further experiment deals with NIH3T3. The description is as above. Particulars: Five cell lines viability, CellTiter-Glo ATP luminescence, 48-72 h; max response: stronger effect = lower value. In a few lines:
as §2

The test system of experiment [2] is HACAT. Nature of the experiment: qHTS assay to identify novel small-molecules to repurpose for Merkel cell carcinoma treatment (AID 1296009). The note with it: MCC and control cell lines, CellTiter-Glo viability, 72 h; at 44.8 µM (top of the series) unless noted. A digest of the protocol:
(§3)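 Luminescence from CellTiter-Glo, read 10 min after addition at room temperature, reported viability following a 72 hr, 37 degree celsius treatment with NPC or MIPE compounds in titration; values normalized to plate controls.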

The subject of a further experiment is HEK293T. The description is as above. The note with it: MCC and control cell lines, CellTiter-Glo viability, 72 h; at 44.8 µM (top of the series). In a few lines: as §3
In another experiment the test system is MCC-13. The experiment is described as above. The note with it: MCC and control cell lines, CellTiter-Glo viability, 72 h; series mostly up to 46 µM. A digest of the protocol: as §3
For a further experiment, the system named is MCC-26. The description is as above. The note with it: MCC and control cell lines, CellTiter-Glo viability, 72 h; series mostly up to 46 µM. In a few lines: as §3
Further: nearly all actives have a fitted effect of over 60% in size.

`O=C(O)c1cc(-c2ccccc2)nc2ccccc12`: the outcome with P93_24, in the experiment with PAD, in the experiment on PC15, in the experiment on PC49, in the experiment with TAB109 and in the experiment with HEK293 was inactive. Moreover, the compound was classed as inactive in the experiment with HaCat [1], in the experiment with NIH3T3, in the experiment on HACAT [2] and in the experiment with HEK293T. Also, the Potency entry in the experiment with P94_40, in the experiment with PC26, with SC27B, in the experiment on TAB113, in the experiment on TAB165 and in the experiment with W2 was “inactive” throughout. Also, the Potency result in the experiment with MCC-13 and in the experiment on MCC-26 was “inactive” throughout. Besides, the max response in the experiment on CRL-7250 is -0.325% and 3.3% and 1.79%; with HEK293, -6.89%; in the experiment on HaCat [1], -15.6%; in the experiment with KB-3-1, -3.95% and -19% and 4.62%; with NIH3T3 it was 0.25% and -0.385%.

On to `CN(C)CCC(c1ccccc1)c1ccccn1` (stereo unspecified), for which the compound was called inactive with P93_24, in the experiment with PAD, with PC15, in the experiment on HEK293, in the experiment with HaCat [1] and with NIH3T3. The compound was classed as inactive in the experiment on HACAT [2] and with HEK293T. Besides, the Potency result with SC27B, in the experiment with TAB113, with TAB165, in the experiment on MCC-13 and in the experiment on MCC-26 was “inactive” throughout. Also, the Potency in the experiment on W2 is 4.26 µM (active). The max response in the experiment with CRL-7250 is -4.39%; with HEK293 it was -3.33%; in the experiment with KB-3-1 it was -8.17% and 1.69%; with NIH3T3, -1.68%.

Turning to `COC(=O)[C@@H]1[C@H]2C[C@H]3c4[nH]c5ccccc5c4CCN3C[C@@H]2CC[C@@H]1O`, the compound was classed as inactive in the experiment on CRL-7250, with HaCat [1], in the experiment on NIH3T3 and in the experiment on HACAT [2]. Moreover, the max response in the experiment on HEK293 was -10.9% and -9.65%; in the experiment on HaCat [1] it was 0.769%; with KB-3-1, -4.37% and 9.99%; in the experiment with NIH3T3, -5.76%. The Potency entry with MCC-13 and in the experiment with MCC-26 was “inactive” each time.

For `Cc1c(NC(=O)c2ccc(C(C)(C)C)cc2)cccc1-c1cn(C)c(=O)c(Nc2ccc(C(=O)N3CCOCC3)cc2)n1`, the max response with CRL-7250 was 2.1%; in the experiment with HaCat [1] it was -8.79%; in the experiment with KB-3-1, 3.17% and -18.9%; with NIH3T3, -19.5% and -5.9%. Moreover, the compound was classed as inactive in the experiment on CRL-7250. Besides, the Potency in the experiment on HEK293 was 11.8 µM (active). Further, the Potency result in the experiment with MCC-13 and in the experiment with MCC-26 was “inactive” each time.

As to `CCOC(=O)C1=C(N)Oc2ccc(Br)cc2C1C(C#N)C(=O)OCC` (stereo unspecified), the max response in the experiment with CRL-7250 was 2.39% and -0.818% and 2%; with HEK293 it was -11.5% and -3.28%; with HaCat [1], -16.4%; in the experiment with KB-3-1, -1.43%; in the experiment on NIH3T3, 0.0498% and 4.88%. Further, the compound was called inactive in the experiment with HEK293, in the experiment on HaCat [1], in the experiment on KB-3-1, with NIH3T3, in the experiment with HACAT [2] and with HEK293T. The Potency result in the experiment with MCC-13 and in the experiment with MCC-26 was “inactive” throughout.

As to `Cc1ccccc1C(C(=O)NC1CCCCC1)N(C(=O)Cn1ccnc1C)c1cccc(F)c1` (stereo unspecified), the max response with CRL-7250 is -5.16%; with HEK293 it was -0.939%; with KB-3-1, 1.35% and 1.14%; in the experiment on NIH3T3 it was -2.46% and -16.9%. The compound was classed as inactive in the experiment with CRL-7250, with HaCat [1] and in the experiment on HACAT [2]. The Potency entry in the experiment with MCC-13 and in the experiment with MCC-26 was “inactive” in each case.

In the case of `Cc1cnc(C(=O)O)c[n+]1[O-]`, the result with P93_24, in the experiment on PAD, in the experiment with PC15, in the experiment with PC49, with TAB109 and in the experiment with HEK293 was inactive. Besides, the compound was called inactive in the experiment on HaCat [1], in the experiment on KB-3-1, in the experiment with HACAT [2] and with HEK293T. Besides, the Potency entry in the experiment with P94_40, in the experiment with PC26, with SC27B, in the experiment on TAB113, in the experiment on TAB165 and in the experiment with W2 was “inactive” each time. Moreover, the Potency entry in the experiment on MCC-13 and with MCC-26 was “inactive” throughout. Further, the max response in the experiment on CRL-7250 was 4.3%; in the experiment with KB-3-1 it was 1.54% and 2.87% and -1.62%; in the experiment with NIH3T3, -3.95%.

For the compound `COc1cc2ncnc(-n3nc(-c4ccccn4)nc3N)c2cc1OC`, the Potency in the experiment with CRL-7250 is 3.55 µM (active); in the experiment on HaCat [1], 3.17 µM (active). Moreover, the max response in the experiment on CRL-7250 was -12.8%; with NIH3T3 it was 0.54% and -22.1%. Further, the call in the experiment on HEK293, in the experiment on HaCat [1], in the experiment on KB-3-1, with HACAT [2] and with HEK293T was inactive. In addition, the Potency entry in the experiment with MCC-13 and in the experiment on MCC-26 was “inactive” each time.

In the case of `Cc1ccc(Nc2cc(-c3cccc(N4C(=O)c5ccccc5C4=O)c3)ncn2)cc1NS(C)(=O)=O`, the result in the experiment on CRL-7250, in the experiment with HaCat [1], in the experiment with KB-3-1, in the experiment on NIH3T3 and in the experiment on HACAT [2] was inactive. For the same compound, the figures for the max response in the experiment on HEK293, with KB-3-1 and with NIH3T3 were -21.5%, 6.32% and -7.13%, respectively. For the same compound, the Potency entry in the experiment on MCC-13 and in the experiment on MCC-26 was “inactive” throughout.

Take `CCN1CCC[C@H]1CNC(=O)c1cc(S(N)(=O)=O)ccc1OC`: the result in the experiment with P93_24, in the experiment on PAD, with PC15, in the experiment with PC49, in the experiment on TAB109 and in the experiment with HEK293 was inactive. Moreover, the result with HaCat [1], with KB-3-1, in the experiment on HACAT [2] and in the experiment on HEK293T was inactive. Besides, the Potency entry in the experiment on P94_40, in the experiment with PC26, in the experiment on SC27B, in the experiment on TAB113, in the experiment on TAB165 and in the experiment on W2 was “inactive” each time. The Potency entry in the experiment with MCC-13 and in the experiment with MCC-26 was “inactive” in each case. Further, the max response was -0.0938% and -2.14% with CRL-7250; -3.98% with HaCat [1]; -2.45% in the experiment with KB-3-1; 0.0033% and 0.419% with NIH3T3.

For the compound `COc1ccc2cc(-c3nc(-c4ccc(S(C)=O)cc4)[nH]c3-c3ccncc3)ccc2c1` (stereo unspecified), the max response with CRL-7250 is -4.22%; in the experiment on HaCat [1], -7.74%; in the experiment on KB-3-1, 4.38%; in the experiment with NIH3T3, 3.08%. Moreover, the compound was classed as inactive with CRL-7250, with HaCat [1] and in the experiment with HACAT [2]. Further, the Potency entry with MCC-13 and in the experiment with MCC-26 was “inactive” throughout.

Regarding `CC(=O)Oc1cc2c(s1)CCN(C(C(=O)C1CC1)c1ccccc1F)C2` (stereo unspecified), the max response was 4.12% with CRL-7250, 0.622% in the experiment on HaCat [1] and -10.7% in the experiment on KB-3-1. Also, the Potency is 2.96 µM (active) in the experiment on HEK293 and 4.69 µM (active) in the experiment with KB-3-1. The Potency entry in the experiment on MCC-13 and in the experiment with MCC-26 was “inactive” each time.
